The target of the test is Gonadotropin-releasing hormone receptor (Homo sapiens) (UniProt P30968). The test is described as follows: Human gonadotropin-releasing hormone receptor (GnRHR) small molecule agonists, calcium flux assay in GnRHR-HEK293 cells (AID 1920063). Further: nearly all actives have a fitted effect of over 35% in size. A digest of the protocol: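 Agonist mode: compounds at 15 concentrations, in triplicate, went onto calcium dye-loaded GnRHR-HEK293 cells. Intracellular calcium was then followed as 480/540 nm fluorescence at 1 s intervals over 3 min.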
Chain of Gonadotropin-releasing hormone receptor (Homo sapiens) (P30968 whole entry, looked up): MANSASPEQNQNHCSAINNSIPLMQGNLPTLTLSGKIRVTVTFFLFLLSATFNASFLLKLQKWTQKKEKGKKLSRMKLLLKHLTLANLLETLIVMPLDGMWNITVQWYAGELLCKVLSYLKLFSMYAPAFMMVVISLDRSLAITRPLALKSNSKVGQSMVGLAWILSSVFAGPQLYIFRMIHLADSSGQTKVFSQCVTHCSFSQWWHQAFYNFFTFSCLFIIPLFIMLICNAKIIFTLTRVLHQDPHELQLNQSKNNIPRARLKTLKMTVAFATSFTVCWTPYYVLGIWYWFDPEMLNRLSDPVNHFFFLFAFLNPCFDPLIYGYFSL

Calls of active or inactive are those of the source. Entries that show only a call come without a potency. The call rests on the fitted dose curve.
Potency means the concentration at half of the fitted maximal effect.

For the compound `Cc1ccccc1N=C(N)N=C(N)N`, the Potency result is “inactive”.
With `CN(C)CC[C@@H](c1ccc(Br)cc1)c1ccccn1`, the Potency entry was “inactive”.
As for `C=C[Si](OC)(OC)OC`, the Potency entry is “inactive”.
Under `COc1cc(/C=C/C(=O)CC(=O)/C=C/c2ccc(O)c(OC)c2)ccc1O` stands 39.2 µM (active).

Source of the values: PubChem BioAssay (Tox21).
